# Measurements taken from the supplement of paper PMC6378613.
# Compound: Cc1ccc(-c2ccc3c(ccc4sc5c(c43)NC[C@@H](C)NC5=O)n2)cn1
# Test: kinase activity remaining relative to vehicle control; higher = less inhibition
# Protocol: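 In vitro radiometric kinase profiling of the MK2 inhibitor PF-3644022 at 0.1, 1 and 10 µM against a panel of kinases (MRC International Centre for Kinase Profiling, Dundee). Read-out is % kinase activity remaining relative to the vehicle control, mean of n=2.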
# Chain of UniProt Q9UHD2 (Q9UHD2 whole entry, looked up): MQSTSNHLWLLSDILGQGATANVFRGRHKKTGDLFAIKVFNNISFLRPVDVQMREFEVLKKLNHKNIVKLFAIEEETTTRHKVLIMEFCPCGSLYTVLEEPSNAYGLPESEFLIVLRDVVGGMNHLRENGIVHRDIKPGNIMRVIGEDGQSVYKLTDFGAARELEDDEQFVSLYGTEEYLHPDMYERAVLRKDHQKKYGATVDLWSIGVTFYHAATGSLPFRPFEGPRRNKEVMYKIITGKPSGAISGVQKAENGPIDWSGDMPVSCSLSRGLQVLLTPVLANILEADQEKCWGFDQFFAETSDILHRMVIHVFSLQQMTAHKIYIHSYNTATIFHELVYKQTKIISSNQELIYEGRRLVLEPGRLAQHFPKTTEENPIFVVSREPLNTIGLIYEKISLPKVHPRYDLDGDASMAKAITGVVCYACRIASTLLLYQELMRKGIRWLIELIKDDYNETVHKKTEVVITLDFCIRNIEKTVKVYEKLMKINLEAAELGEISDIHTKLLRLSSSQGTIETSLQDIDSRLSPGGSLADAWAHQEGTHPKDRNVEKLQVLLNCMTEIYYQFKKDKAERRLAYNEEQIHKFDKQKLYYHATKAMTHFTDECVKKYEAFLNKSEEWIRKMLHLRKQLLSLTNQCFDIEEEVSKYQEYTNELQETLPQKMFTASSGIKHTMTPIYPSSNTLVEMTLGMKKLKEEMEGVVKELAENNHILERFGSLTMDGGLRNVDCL
# Chain of UniProt P53779 (P53779 whole entry, looked up): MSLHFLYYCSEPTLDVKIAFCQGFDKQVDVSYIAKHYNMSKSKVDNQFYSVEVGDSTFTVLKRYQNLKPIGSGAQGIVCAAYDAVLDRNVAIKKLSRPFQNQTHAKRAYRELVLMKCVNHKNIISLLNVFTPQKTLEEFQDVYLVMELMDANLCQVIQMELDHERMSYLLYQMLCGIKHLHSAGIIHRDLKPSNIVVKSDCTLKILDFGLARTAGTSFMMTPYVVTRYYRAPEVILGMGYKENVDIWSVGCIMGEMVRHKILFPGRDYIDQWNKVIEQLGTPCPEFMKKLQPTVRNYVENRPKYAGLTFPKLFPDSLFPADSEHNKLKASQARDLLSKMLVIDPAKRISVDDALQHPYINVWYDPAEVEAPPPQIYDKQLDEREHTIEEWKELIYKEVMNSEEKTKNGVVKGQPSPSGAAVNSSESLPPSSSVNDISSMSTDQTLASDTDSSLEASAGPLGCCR
# Chain of UniProt P06239 (P06239 whole entry, looked up): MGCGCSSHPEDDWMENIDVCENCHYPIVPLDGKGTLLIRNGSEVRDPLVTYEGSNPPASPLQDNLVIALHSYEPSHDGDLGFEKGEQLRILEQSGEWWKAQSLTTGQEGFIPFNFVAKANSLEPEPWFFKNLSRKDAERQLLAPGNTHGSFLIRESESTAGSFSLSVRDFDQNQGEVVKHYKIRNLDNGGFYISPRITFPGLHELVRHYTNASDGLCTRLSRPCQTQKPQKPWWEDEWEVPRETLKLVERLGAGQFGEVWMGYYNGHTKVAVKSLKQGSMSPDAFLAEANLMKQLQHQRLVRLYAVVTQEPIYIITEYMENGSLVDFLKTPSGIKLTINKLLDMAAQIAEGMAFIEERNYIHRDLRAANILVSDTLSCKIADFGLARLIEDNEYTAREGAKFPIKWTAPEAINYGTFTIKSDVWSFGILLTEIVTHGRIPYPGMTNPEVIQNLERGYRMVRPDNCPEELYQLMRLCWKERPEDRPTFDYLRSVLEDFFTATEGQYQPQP
# Chain of UniProt Q9HBH9 (Q9HBH9 whole entry, looked up): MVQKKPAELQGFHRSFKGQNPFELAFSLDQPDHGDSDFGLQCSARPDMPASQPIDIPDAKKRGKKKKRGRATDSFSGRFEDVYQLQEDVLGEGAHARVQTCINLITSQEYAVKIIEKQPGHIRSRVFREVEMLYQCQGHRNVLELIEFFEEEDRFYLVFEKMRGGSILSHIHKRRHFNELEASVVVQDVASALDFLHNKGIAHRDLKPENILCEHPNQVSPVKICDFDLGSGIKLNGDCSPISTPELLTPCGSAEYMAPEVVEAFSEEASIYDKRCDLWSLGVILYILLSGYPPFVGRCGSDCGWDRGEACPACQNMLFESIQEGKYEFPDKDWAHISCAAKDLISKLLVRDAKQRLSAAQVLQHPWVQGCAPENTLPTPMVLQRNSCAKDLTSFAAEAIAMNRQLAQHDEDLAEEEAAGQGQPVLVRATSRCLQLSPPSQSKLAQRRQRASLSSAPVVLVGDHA
# Chain of UniProt P16234 (P16234 whole entry, looked up): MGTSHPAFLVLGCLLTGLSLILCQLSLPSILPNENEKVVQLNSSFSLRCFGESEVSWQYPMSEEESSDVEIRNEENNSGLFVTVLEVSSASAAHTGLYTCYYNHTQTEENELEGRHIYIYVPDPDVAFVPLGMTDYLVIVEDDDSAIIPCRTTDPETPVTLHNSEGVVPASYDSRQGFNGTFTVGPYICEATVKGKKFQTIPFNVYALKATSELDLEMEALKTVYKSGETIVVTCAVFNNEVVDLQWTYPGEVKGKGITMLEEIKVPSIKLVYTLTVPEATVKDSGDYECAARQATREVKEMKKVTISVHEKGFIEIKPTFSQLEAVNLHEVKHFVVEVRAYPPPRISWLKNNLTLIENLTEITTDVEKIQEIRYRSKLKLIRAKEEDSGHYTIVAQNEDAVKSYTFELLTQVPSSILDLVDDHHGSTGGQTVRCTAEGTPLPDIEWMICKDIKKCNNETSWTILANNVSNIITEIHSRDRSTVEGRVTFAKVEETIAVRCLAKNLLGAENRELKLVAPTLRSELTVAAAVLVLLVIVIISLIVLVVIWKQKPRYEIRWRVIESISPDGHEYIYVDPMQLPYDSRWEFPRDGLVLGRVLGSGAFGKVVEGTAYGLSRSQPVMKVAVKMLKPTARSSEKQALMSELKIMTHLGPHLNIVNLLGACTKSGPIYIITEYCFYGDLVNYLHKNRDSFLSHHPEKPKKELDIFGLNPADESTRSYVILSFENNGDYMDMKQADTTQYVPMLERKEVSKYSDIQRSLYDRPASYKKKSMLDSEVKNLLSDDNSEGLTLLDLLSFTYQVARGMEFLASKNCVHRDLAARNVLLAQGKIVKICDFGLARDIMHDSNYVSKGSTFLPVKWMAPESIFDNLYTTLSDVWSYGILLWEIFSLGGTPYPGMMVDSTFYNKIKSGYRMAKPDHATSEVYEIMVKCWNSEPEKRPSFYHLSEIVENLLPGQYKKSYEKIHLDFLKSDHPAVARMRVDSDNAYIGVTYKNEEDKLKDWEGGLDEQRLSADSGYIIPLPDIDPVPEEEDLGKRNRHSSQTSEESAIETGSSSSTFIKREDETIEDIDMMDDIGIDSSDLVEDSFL
# Chain of UniProt Q16513 (Q16513 whole entry, looked up): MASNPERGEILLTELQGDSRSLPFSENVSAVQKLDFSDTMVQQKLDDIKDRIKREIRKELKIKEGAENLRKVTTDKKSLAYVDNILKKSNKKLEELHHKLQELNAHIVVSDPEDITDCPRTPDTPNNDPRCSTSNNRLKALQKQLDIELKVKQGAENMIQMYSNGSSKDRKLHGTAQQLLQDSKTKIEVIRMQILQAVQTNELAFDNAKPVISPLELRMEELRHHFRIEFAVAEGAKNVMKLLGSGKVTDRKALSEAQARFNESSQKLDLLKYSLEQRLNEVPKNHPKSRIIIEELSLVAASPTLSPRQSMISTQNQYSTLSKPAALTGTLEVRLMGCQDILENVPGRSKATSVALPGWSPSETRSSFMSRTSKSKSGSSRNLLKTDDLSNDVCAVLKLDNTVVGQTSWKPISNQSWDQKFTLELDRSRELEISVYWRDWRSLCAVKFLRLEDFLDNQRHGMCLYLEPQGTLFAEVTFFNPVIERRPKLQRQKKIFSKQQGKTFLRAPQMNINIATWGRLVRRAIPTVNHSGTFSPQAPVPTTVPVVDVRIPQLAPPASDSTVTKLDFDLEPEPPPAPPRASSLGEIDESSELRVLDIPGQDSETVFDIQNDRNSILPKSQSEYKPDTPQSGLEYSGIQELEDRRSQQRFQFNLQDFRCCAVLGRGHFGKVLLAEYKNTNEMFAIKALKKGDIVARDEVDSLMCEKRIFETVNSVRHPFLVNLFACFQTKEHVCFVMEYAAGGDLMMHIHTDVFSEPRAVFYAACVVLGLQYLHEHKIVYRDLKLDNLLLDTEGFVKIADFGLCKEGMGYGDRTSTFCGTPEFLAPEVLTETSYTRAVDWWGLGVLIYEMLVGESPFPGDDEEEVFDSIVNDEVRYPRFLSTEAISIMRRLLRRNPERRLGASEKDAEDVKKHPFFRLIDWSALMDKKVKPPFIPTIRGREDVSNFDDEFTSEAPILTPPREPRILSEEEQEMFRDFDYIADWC
# Chain of UniProt Q8TDC3 (Q8TDC3 whole entry, looked up): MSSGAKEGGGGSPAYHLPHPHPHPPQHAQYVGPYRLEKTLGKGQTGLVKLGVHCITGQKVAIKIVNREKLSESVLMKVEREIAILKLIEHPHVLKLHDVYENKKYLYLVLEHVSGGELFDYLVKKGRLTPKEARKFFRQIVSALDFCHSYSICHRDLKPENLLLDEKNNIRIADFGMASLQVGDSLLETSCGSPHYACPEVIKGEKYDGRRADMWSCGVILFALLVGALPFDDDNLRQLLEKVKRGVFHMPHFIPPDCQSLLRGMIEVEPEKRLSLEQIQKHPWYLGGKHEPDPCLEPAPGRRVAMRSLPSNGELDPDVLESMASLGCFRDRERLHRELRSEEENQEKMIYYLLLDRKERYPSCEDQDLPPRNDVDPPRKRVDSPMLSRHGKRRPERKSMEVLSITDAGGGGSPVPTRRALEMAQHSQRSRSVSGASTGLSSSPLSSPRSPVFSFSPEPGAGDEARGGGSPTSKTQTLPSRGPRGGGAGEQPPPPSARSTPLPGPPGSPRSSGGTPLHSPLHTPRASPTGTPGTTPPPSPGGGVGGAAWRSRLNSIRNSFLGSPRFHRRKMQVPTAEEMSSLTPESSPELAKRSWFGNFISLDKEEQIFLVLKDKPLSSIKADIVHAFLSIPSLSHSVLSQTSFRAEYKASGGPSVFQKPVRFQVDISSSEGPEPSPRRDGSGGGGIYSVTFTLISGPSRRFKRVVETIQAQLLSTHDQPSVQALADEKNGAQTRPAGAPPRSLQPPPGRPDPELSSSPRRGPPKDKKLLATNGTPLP
Target,kinase activity remaining (inhibitor concentration 0.1 µM) [%],kinase activity remaining (inhibitor concentration 1 µM) [%],kinase activity remaining (inhibitor concentration 10 µM) [%]
BTK (UniProt Q06187),120,118,107
p38 alpha MAPK,94,94,83
DAPK1 (UniProt P53355),103,62,15
CK2,100,97,93
JNK2 (UniProt P45984),123,111,107
HER4 (UniProt Q15303),92,105,99
IRR (UniProt P14616),99,79,53
JNK1 (UniProt P45983),96,93,92
JAK2 (UniProt O60674),101,102,79
TBK1 (UniProt Q9UHD2),110,87,96
Lck (UniProt P06239),108,95,86
HIPK2 (UniProt Q9H2X6),123,113,78
EF2K,106,97,85
p38 beta MAPK,118,126,117
Aurora B,109,99,64
BRSK1 (UniProt Q8TDC3),86,55,29
TLK1 (UniProt Q9UKI8),113,107,100
CK1 delta,96,96,92

Target,kinase activity remaining (inhibitor concentration 0.1 µM) [%],kinase activity remaining (inhibitor concentration 1 µM) [%],kinase activity remaining (inhibitor concentration 10 µM) [%]
ULK1 (UniProt O75385),115,89,75
CHK1 (UniProt O14757),139,109,112
PKC zeta,115,112,106
PAK5 (UniProt Q9P286),108,101,101
CDK2-Cyclin A (UniProt P24941),111,93,57
PAK6 (UniProt Q9NQU5),117,106,116
DYRK1A (UniProt Q13627),80,31,8
PDK1 (UniProt Q15118),104,107,95
ASK1 (UniProt Q99683),106,80,10
MARK1 (UniProt Q9P0L2),116,107,93
PDGFRA (UniProt P16234),104,108,104
MNK2 (UniProt Q9HBH9),111,51,26
DYRK2 (UniProt Q92630),101,105,52
PRK2 (UniProt Q16513),108,101,81
PKA,109,119,108
JNK3 (UniProt P53779),120,104,102
STK33 (UniProt Q9BYT3),105,83,38
MINK1 (UniProt Q8N4C8),98,97,40
